Among the data in ChEMBL document CHEMBL3433997, “St. Jude Leishmania screening dataset” (2016) are inhibition values, retold here.

Values joined by “and” are separate entries in the source; they are usually repeats but may differ in a detail not shown here. Identical values can stand only once.

In the experiment the target is Glucose transporter (Leishmania mexicana) (UniProt O61059). Nature of the experiment: ST_JUDE_LEISH: Cytotoxicity at 2uM final concentration against transgenic Leishmania Mexicana promastigotes LmGT2 that are glucose transport deficient and complemented with the L. Mexicana glucose transporter 2. Activity is measured by DNA content using SYBR green in vitro. It counts as functional.
Turning to `CCOc1ccc(C2CCN(CCCCNC(=O)c3ccc(NC(=O)c4ccc(Cl)cc4)cc3)CC2)c(OCC)c1`, the inhibition – broadly, the relative decrease from the control value, in per cent – was determined as 2.91%.
Regarding `Cc1ccc(NC(=O)c2cccc(N3CCN(c4ccncc4)CC3)c2)cc1F`, the inhibition turned out to be 15.6%.
On to `CC(C)Cc1nc2nc(N)nc(N)c2cc1C(C)C`, for which the inhibition is 1.5%.
The same measure for `COc1ccc2c(NN=CC=Cc3ccccc3)ccnc2c1`: 11.6%; for `Oc1ccc(CCNc2nc(NCCCOc3ccccc3-c3cccc(C(F)(F)F)c3)nc(N3CCNCC3)n2)cc1`: 5.07%; for `COc1cc2ccccc2c(OC)c1CCNCCCCNCCc1c(OC)cc2ccccc2c1OC`: 14.6%.
As for `NC(=O)c1cccc(CNCc2ccc(-c3cccc(-c4nc5ccccc5[nH]4)c3)cc2)c1`, the figure is 5.4%; as for `CN(C)c1ccc(NC2=NC(N)=NC(C)(C)N2)cc1`, 0.7%.
For `CC(CCON1C(N)=NC(N)=NC1(C)C)c1ccc(Cl)cc1` (stereo not given), the inhibition turned out to be 21%.
With `CCOC(=O)c1ccc(OCCCCCCOc2ccc(Br)cc2)cc1`, the inhibition is -0.5%.
The same measure for `O=C(Nc1ccc(Cl)cc1C(=O)Nc1ccncc1)c1ccc(Cl)cc1Cl`: 5.53%; for `CN(C)C1CCN(CC#Cc2cc3ncnc(Nc4ccc(OCc5cccc(F)c5)c(Cl)c4)c3s2)CC1`: 2.9%; for `NC1=NC(c2ccccc2)N(OCc2ccccc2)C(N)=N1` (stereo not given): 0.06%.
As for `CN(C)c1ccc(-c2csc(C(=O)NCC3CCN(CCC(C)(C)C)C3)c2)cc1` (stereo not given), the inhibition is 0.06%.
As for `CN(CCN1CCC(c2c[nH]c3ccccc23)CC1)C(=O)OCCCCCNC(=O)/C=C/c1ccc(Cl)c(Cl)c1`, the figure is 8.82%; as for `CC(C)(CNCc1ccc(F)c(F)c1)c1nc(-c2ccnc(N)n2)c(-c2ccc(Cl)c(O)c2)[nH]1`, 2.56%; as for `Cc1cc(N/N=C/c2ccc([N+](=O)[O-])cc2)c2ccc(F)cc2n1`, -1.86%.
The same measure for `CCCCC([C@@H](Cc1ccc2ccccc2c1)C(=O)N[C@H](C(=O)NC)C(C)(C)C)N(O)C=O` (stereo not given in full): 2.89%.
The same measure for `COc1ccc(C(=O)Nc2ccc(-c3nc4cc(C)ccc4[nH]3)cc2)cc1OC`: 3.84%; for `Cc1cccc2nc(-c3cccc(-c4ccc(CNCCCN5CCCC5=O)cc4)c3)[nH]c12`: 6.5%; for `CC(C)C[C@H](NC(=O)c1cc2ccccc2s1)C(=O)N[C@H]1CCN(Cc2ccc(OCCCN(C)C)c(Cl)c2)C1`: 1.32%.
For the compound `COc1cc(NCC(O)CNc2cc(Cl)nc3ccccc23)nc2ccccc12` (stereo not given), the inhibition was found to be 7%.
Turning to `COc1ccc(NC(=O)/C=C/c2cc(Br)ccc2F)cc1OCCN(C(C)C)C(C)C`, the inhibition worked out at 0.14%.
`O=C(/C=C/c1ccc(Cl)c(Cl)c1)NCCCCCN1CCC(NC(=O)NCCc2ccccc2)CC1`: the inhibition was -3.26%.
The same measure for `O=C(/C=C/c1ccc(Cl)cc1)Nc1ccc2nc(CN3CCCC3)ccc2c1`: 5.54%.
As for `Cc1cccc2nc(-c3cccc(-c4cccc(NC(=O)CC5NC(=O)c6ccccc65)c4)c3)[nH]c12` (stereo not given), the inhibition is 3.21%.
Take `N#Cc1ccccc1C1CCN(C2CCC(Nc3cc(-c4cccnc4)ccn3)CC2)CC1` (stereo not given): the inhibition is 2.26%.
The same measure for `O=C(N[C@@H](Cc1ccccc1)[C@H](O)CNC1CCc2ccccc2C1)c1cc(C2CCCC2)cc(N2CCCC2=O)c1` (stereo not given in full): -4.47%; for `COc1cc(OC)cc(C(=O)N2CCOC(CCN3CCC(c4ccccc4)CC3)(c3ccc(Cl)c(Cl)c3)C2)c1` (stereo not given): -1.58%.
The same measure for `CC(C)(C)c1ccc(NC(=O)c2ccc(CN3CCCN(Cc4cccc(Cl)c4)CC3)cc2)cc1`: 1.91%; for `CCOC(=O)c1ccc2[nH]c(-c3ccc(C(=O)NC4CCN(Cc5ccccc5)CC4)s3)nc2c1`: 0.16%; for `COc1ccc2ncc(F)c(C(O)CN3CCC(NCc4ccc5c(n4)NC(=O)CO5)CC3)c2c1` (stereo not given): -3.55% and 1.93%.
Regarding `CC(=O)C1=NN(c2ccc(C)cc2)C(c2cccs2)N1c1ccccc1` (stereo not given), the inhibition was 2.11%.
For the compound `CCCN(CCC)C(=O)c1cc(C(=O)N[C@@H](Cc2ccccc2)[C@H](O)CNC(C)(C)c2cccc(OC)c2)cc(N2CCCCS2(=O)=O)c1`, the inhibition came out at 2.14%.
As for `FC(F)(F)c1ccc2[nH]c(-c3ccc(-c4ccc(CNCCN5CCNCC5)cc4)s3)nc2c1`, the figure is 9.03%.
`CS(=O)(=O)N1CC2(CCN(CCC(NC(=O)NCc3ccccc3Cl)c3ccc(Cl)c(Cl)c3)CC2)c2ccccc21` (stereo not given): the inhibition came out at 1.78%.
The same measure for `O=C(Nc1ccc(-c2nc3ccccc3[nH]2)cc1)c1cccc([N+](=O)[O-])c1`: -1.09%.
For `COc1cc2ncnc(Nc3ccc(OCc4ccccc4Br)c(Cl)c3)c2cc1OC`, the inhibition was found to be 6.38%.
The same measure for `COc1ccc2[nH]ccc(=NN=Cc3ccccc3F)c2c1`: 7.56%.
The same measure for `O=C(Nc1cccc(CN2CCCN(Cc3ccsc3)CC2)c1)c1ccc(Cl)c(Cl)c1`: -2.87%.
